# From PubChem BioAssay (NCATS)
# Results filed as inconclusive are left out. Where a call stands in place of a potency, no number is given. The source made the active and inactive calls. Unless noted, calls come from the whole dose curve.
# Tests used:
# [1] = qHTS for Inhibitors of the Functional Ribonucleoprotein Complex (vRNP) of Lassa (LASV) Arenavirus: LASV Primary Screen - GLuc reporter signal (AID 1347082; calls by dose curve; tested in HEK293 reporter line; note: series mostly up to about 57 µM; nearly all actives have a fitted effect of over 60% in size)
# [2] = biological target: Nucleoprotein (Lymphocytic choriomeningitis virus (strain Armstrong)) (UniProt P09992); assay: qHTS for Inhibitors of the Functional Ribonucleoprotein Complex (vRNP) of Lymphocytic Choriomeningitis Arenaviruses (LCMV): LCMV Primary Screen - GLuc reporter signal (AID 1347086); note: nearly all actives have a fitted effect of over 70% in size; note: potency is the fitted concentration of half-maximal effect
# [3] = qHTS for Inhibitors of the Functional Ribonucleoprotein Complex (vRNP) of Lassa (LASV) Arenavirus: Viability assay - alamar blue signal for LASV Primary Screen (AID 1347083; calls by dose curve; tested in HEK293 reporter line; note: nearly all actives have a fitted effect of over 80% in size; note: potency is the fitted concentration of half-maximal effect)
# [4] = qHTS for Inhibitors of the Functional Ribonucleoprotein Complex (vRNP) of Lymphocytic Choriomeningitis Arenaviruses (LCMV): Viability assay - alamar blue signal for LCMV Primary Screen (AID 1347085; calls by dose curve; tested in HEK293 reporter line; note: nearly all actives have a fitted effect of over 80% in size; note: potency is the fitted concentration of half-maximal effect)
# [5] = qHTS of pediatric cancer cell lines to identify multiple opportunities for drug repurposing: Primary screen for DAOY cells (AID 1347090; active = well fitted curve in the direction sought with a large enough effect; an effect the other way counts as inactive or inconclusive; note: potency is the fitted concentration of half-maximal effect; nearly all actives have a fitted effect of over 55% in size)
# Procedure, shortened: (§1)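 Cell viability, CellTiter-Glo luminescence; 500-1,000 cells/well, 8- or 11-point titration, 48 h compound exposure at 37 degrees C, 5% CO2. Controls: DMSO neutral, bortezomib 2.3 µM final as positive.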
# [6] = qHTS of pediatric cancer cell lines to identify multiple opportunities for drug repurposing: Primary screen for A673 cells (AID 1347092; active = well fitted curve in the direction sought with a large enough effect; an effect the other way counts as inactive or inconclusive; note: potency is the fitted concentration of half-maximal effect; nearly all actives have a fitted effect of over 45% in size)
# Procedure, shortened: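 Cell viability of A673 measured by CellTiter-Glo ATP luminescence after 48 hours compound exposure. Dilution series spanned 0.78 nM to 46 µM (MIPE, 11-point) or 0.59 nM to 46 µM (NPC, 8-point); bortezomib 2.3 uM positive control.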
# [7] = qHTS of pediatric cancer cell lines to identify multiple opportunities for drug repurposing: Primary screen for SK-N-MC cells (AID 1347093; active = well fitted curve in the direction sought with a large enough effect; an effect the other way counts as inactive or inconclusive; note: potency is the fitted concentration of half-maximal effect)
# Procedure, shortened: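 Metabolically active cells were quantified by ATP-dependent luminescence (CellTiter-Glo, 15 min at room temperature) following 48 h treatment. Cells had been plated at 500-1,000 per well and settled for 5 h beforehand.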
# [8] = qHTS of pediatric cancer cell lines to identify multiple opportunities for drug repurposing: Primary screen for SJ-GBM2 cells (AID 1347091; active = well fitted curve in the direction sought with a large enough effect; an effect the other way counts as inactive or inconclusive; note: potency is the fitted concentration of half-maximal effect)
# Procedure, shortened: as §1
# Nucleoprotein (Lymphocytic choriomeningitis virus (strain Armstrong)), sequence (P09992 whole entry, looked up): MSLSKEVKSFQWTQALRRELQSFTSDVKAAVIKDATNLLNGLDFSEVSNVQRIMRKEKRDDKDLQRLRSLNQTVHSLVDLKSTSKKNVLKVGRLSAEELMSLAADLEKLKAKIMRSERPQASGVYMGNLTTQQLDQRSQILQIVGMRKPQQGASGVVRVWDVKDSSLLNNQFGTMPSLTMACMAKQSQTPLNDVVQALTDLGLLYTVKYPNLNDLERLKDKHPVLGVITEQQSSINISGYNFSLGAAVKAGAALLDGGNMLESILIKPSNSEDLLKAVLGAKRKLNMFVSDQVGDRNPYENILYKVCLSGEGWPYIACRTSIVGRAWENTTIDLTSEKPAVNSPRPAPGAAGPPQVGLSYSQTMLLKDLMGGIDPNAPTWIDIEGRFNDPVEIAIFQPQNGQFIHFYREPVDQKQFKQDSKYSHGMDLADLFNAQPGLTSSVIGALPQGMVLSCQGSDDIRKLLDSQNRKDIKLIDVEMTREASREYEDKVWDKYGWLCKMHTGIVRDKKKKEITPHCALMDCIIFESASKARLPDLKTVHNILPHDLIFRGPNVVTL
smiles,measurement,setting,value
O=C(NCC1CCCCN1)c1cc(OCC(F)(F)F)ccc1OCC(F)(F)F (stereo not drawn),Potency,[1],inactive
same,Potency,[2],inactive
O=C(O)Cc1ccc(-c2ccccc2)cc1,Potency,[1],inactive
same,Potency,[3],inactive
same,Potency,[2],inactive
COc1cccc2c1C(=O)c1c(O)c3c(c(O)c1C2=O)C[C@@](O)(C(=O)CO)C[C@@H]3O[C@H]1C[C@H](N)[C@@H](O)[C@H](C)O1,Potency,[3],1090 nM (active)
same,Potency,[4],1090 nM (active)
same,Potency,[2],1370 nM (active)
CNCCCCOc1ccccc1Cc1ccccc1,Potency,[4],inactive
same,Potency,[2],inactive
CCCCCCNC(=O)n1cc(F)c(=O)[nH]c1=O,Potency,[1],inactive
same,Potency,[3],43200 nM (active)
same,Potency,[2],inactive
COc1cccc2c1C(=O)c1c(O)c3c(c(O)c1C2=O)C[C@@](O)(C(=O)CO)CC3OC1CC(N2CCOC(OC)C2)C(O)C(C)O1 (stereo partly drawn),Potency,[5],42.2 nM (active)
same,Potency,[6],26.6 nM (active)
same,Potency,[7],8.4 nM (active)
COc1cc(C)nc(-n2nc(C)cc2OC)n1,Potency,[1],inactive
same,Potency,[3],inactive
same,Potency,[2],inactive
CN(C)C(=O)COC(=O)Cc1ccc(OC(=O)c2ccc(N=C(N)N)cc2)cc1,Potency,[1],inactive
same,Potency,[2],inactive
COc1cc([C@@H]2c3cc4c(cc3[C@@H](O[C@@H]3O[C@@H]5CO[C@@H](c6cccs6)O[C@@H]5[C@H](O)[C@@H]3O)[C@H]3COC(=O)[C@H]23)OCO4)cc(OC)c1O,Potency,[3],1220 nM (active)
same,Potency,[4],1720 nM (active)
C[C@]12CCC(=O)C=C1CC[C@@H]1[C@H]3CC[C@](C)(O)[C@@]3(C)CC[C@@H]12,Potency,[1],inactive
same,Potency,[3],inactive
same,Potency,[2],inactive
same,Potency,[8],49000 nM (active)
same,Potency,[7],30900 nM (active)
